Compounds with a hit are over-represented: about 3.6% of the library has one in this group of screens.
TWEAK-Fn14 inh: TWEAK-Fn14 signaling inhibition; TWEAK-stimulated Fn14 reporter cells, luciferase luminescence, 8 h; inhibition, % at 10 µM; 360,000 compounds, 2% hits; in the data active = inhibition above about 50%
HSF1 inhib: HSF1 inhibition. NIH3T3-HGL HSE-luciferase, MG132-induced, luminescence 8 h; hits give low values. activity change, negative = inhibition, % at 7.5 µM (by protocol). 300,000 compounds, 0.77% hits. AID 2098;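 active = more than half of replicate wells show activity change below -50%, luminescence cut by over half; inconclusive = some wells, but at most half, below -50%; inactive = no replicate well below -50%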;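 note: luciferase reports HSF-1 transcriptional activity via heat shock element; 0% = median of DMSO wells and -100% = zero luminescence signal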
TROY NFkB inh: blocks TROY-dependent signaling in reporter cells | Q293 LMP1-TROYcd NF-kB luciferase reporter, 4 h | inhibition, % at 10 µM | 360,000 compounds, 0.98% hits;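 active = compounds whose plate-normalised and pattern-corrected inhibition of the luciferase reporter signal at the single screening dose is 50% or more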
HSF1 activator: increases HSF-1 driven luciferase reporter signal; NIH3T3-HGL HSF-1 luciferase reporter, MG132, 8 h; 100% = twice DMSO control signal; activation, % at 9 µM; 300,000 compounds, 1.7% hits; AID 504408;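 active = mean replicate activation of at least 50% with a set share of replicates each reaching 50%; inconclusive = only one of those two conditions met; inactive = mean below 50% and too few replicates reaching it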;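 note: 0% = median of the neutral control wells and 100% = twice that signal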
EBV LMP1 NFkB: reduces LMP1-driven NF-kappaB luciferase signal | 350,000 compounds, 0.69% hits | LMP1-induced NF-kappaB luciferase reporter cells, luminescence | AID 504558 | inhibition, % at 12.5 µM; in the data active = inhibition above about 41%; inconclusive = no clear call, values can overlap the other calls;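 note: 0% = neutral control wells and 100% = reference inhibitor control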
LGR2 inh: inhibitors of bursicon-induced Drosophila LGR2 receptor cAMP signaling. HEK293 LGR2, CRE-luciferase, bursicon-stimulated, 4 h. inhibition, % at 9.99 µM. 380,000 compounds, 0.35% hits;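 active = drop in luminescence signal, shown as inhibition above about 50% in the replicate tests, limit read from the data, passing the limit was not always enough; inconclusive = probably only some replicates passing the limit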;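 note: agonist challenge used bursicon conditioned medium at about half maximal strength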
An asterisk follows results filed as active; ? = inconclusive; . = no result given.

SMILES	TWEAK-Fn14 inh	HSF1 inhib	TROY NFkB inh	HSF1 activator	EBV LMP1 NFkB	LGR2 inh
COc1cc(C(C)=O)ccc1OCC(=O)Nc1ccc(C)c(S(=O)(=O)N2CCCCCC2)c1	83.8*	.	62.7*	.	25.7	45.4
O=C(CN1C(=O)CCC1=O)Nc1nc(-c2ccccn2)cs1	12.1	-7.1	0.9	10.1	-0.7	-32.8
Cc1noc(NS(=O)(=O)c2ccc(N/C=C/C(=O)c3ccc(F)cc3)cc2)c1C	57.2*	-4.1	10.0	-9.5	10.3	6.8
CC(C)[C@@H]1COCc2cn(nn2)CC[C@H](C)C(=O)N1	.	.	.	.	.	-14.1
CNC(=O)C[C@H]1CC[C@H]2[C@@H](COC[C@@H](O)CN2Cc2ccc(Cl)c(Cl)c2)O1	.	.	.	.	.	1.0
COc1ccc(Nc2nc3ccc(OC)cc3s2)cc1	-45.4	18.6	-60.7	20.7	-21.5	-118.1
COc1ccc(CC(=O)Nc2cccc(S(=O)(=O)N3CCCCCC3)c2)cc1OC	53.2*	-1.2	35.4	1.4	20.3	7.5
C[C@@H]1CCCCO[C@H](CN(C)S(=O)(=O)c2cn(C)cn2)[C@H](C)CN([C@@H](C)CO)C(=O)c2cc(NC(=O)CCC(F)(F)F)ccc2O1	.	.	.	.	.	-17.1
Nc1ccn([C@@H]2O[C@H](CO)[C@@H](O)[C@H]2O)c(=O)n1	16.1	.	0.1	.	4.0	2.3
O=C(/C=C/c1ccc(-c2ccccc2)o1)c1ccccc1	39.0	41.6	-19.4	72.1*	2.2	-66.2
COc1ccc(C(=O)CC(=O)C(=O)NCCc2cccc(C)c2)cc1	12.4	39.1	-34.1	69.9*	1.8	14.5
CC1CCCN(c2sc(S(C)(=O)=O)nc2S(=O)(=O)c2ccc(Cl)cc2)C1 (configuration not stated)	51.2*	8.1	18.7	11.8	3.9	24.5
Cc1ccc(N=Cc2ccc[nH]2)c(O)c1	42.4	-75.7*	75.7*	-78.2	-24.5	.
C[C@H]1CCCCO[C@@H](CN(C)CC2CCCCC2)[C@@H](C)CN([C@@H](C)CO)C(=O)c2cc(NC(=O)CCC(F)(F)F)ccc2O1	.	.	.	.	.	-2.2
Cc1ccc(Sc2ncccc2[N+](=O)[O-])cc1	3.6	7.9	1.8	-3.4	-0.8	7.9
Cc1ccc(C(=O)Nc2scc(-c3ccccc3)c2C(=O)O)o1	12.9	3.4	-10.1	-3.2	-6.5	-24.8
O=C(c1cccs1)N1CCN(c2ncc(C(F)(F)F)cc2Cl)CC1	-26.9	-6.1	-23.1	19.0	5.6	-1.5
CN(c1cccc(NC(=O)CN(c2ccc(C34CC5CC(CC(C5)C3)C4)cc2)S(C)(=O)=O)c1)S(C)(=O)=O	60.7*	0.6	22.6	6.8	-4.1	.
CC(CNC(=O)c1cc(COc2ccc3ncccc3c2)on1)c1ccccc1 (configuration not stated)	59.8*	4.3	54.1*	-8.7	14.3	0.3
Nc1c(C(=O)NCc2ccco2)c2nc3ccccc3nc2n1CCc1ccc(F)cc1	21.3	30.6	64.3*	47.5	2.2	.
COC(=O)[C@@]1(C)[C@H]2C(=O)N(Cc3ccccc3)C(=O)[C@H]2[C@H]2CN=C(SCc3ccc(C#N)cc3)N21	19.6	.	2.1	.	12.1	1.3
Cc1cc(-c2ccccc2)nc2oc3c(c12)NC(=O)CN(c1ccccc1)C3=O	-10.2	-3.9	4.2	13.1	-0.7	.
Oc1cccc(-c2nc3ccccc3s2)c1	54.2*	26.1	15.8	38.2	-12.8	.
O=C(CC1CC1)N1[C@@H](CO)[C@@H]2c3ccccc3N(S(=O)(=O)c3ccccc3)C[C@@H]21	.	.	.	.	.	-9.0
O=C(Nc1ccccn1)C(=O)Nc1ccccn1	51.0*	10.1	28.6	31.6	-15.4	-10.3
SMILES	TWEAK-Fn14 inh	HSF1 inhib	TROY NFkB inh	HSF1 activator	EBV LMP1 NFkB	LGR2 inh
O=C(N/N=C\c1ccc2c(c1)OCO2)c1cncc(Br)c1	58.2*	-4.0	-16.3	19.9	0.3	15.6
O=C(NC1CCCC1)C1CCN(C(=O)c2ccc(Cl)cc2)CC1	21.9	15.6	15.1	54.0*	-1.5	2.2
O=C(O)c1cccc(-n2c(O)c(C=C3N=c4ccccc4=N3)sc2=S)c1	-10.4	-25.7	-27.5	-25.5	-3.5	-4.4
COc1ccc(-n2c(N)c(C(=O)NCc3ccco3)c3nc4ccccc4nc32)cc1	65.6*	1.7	29.8	-7.3	3.8	.
O=C(O)c1cccc(Nc2ncnc3ccc(Br)cc23)c1	-6.1	-13.7	-11.5	-15.1	-7.9	-9.6
NC(=O)c1nsc(C(=O)N(c2ccccc2)C(C(=O)NCC2CCCO2)c2cccs2)c1N (configuration not stated)	4.1	40.8	-12.6	72.5*	-5.1	12.2
CCCSc1ncc(Cl)c(C(=O)Nc2ccc(S(=O)(=O)Nc3ncccn3)cc2)n1	58.3*	1.1	-14.0	23.5	2.3	1.8
C[C@H](CO)N1C[C@H](C)[C@H](CN(C)C(=O)C2CC2)Oc2cc(C#CCN(C)C)ccc2S1(=O)=O	.	.	.	.	.	5.9
COc1ccc2[nH]c3c(NCCC4=CCCCC4)ncnc3c2c1	79.1*	-12.9	27.9	4.2	21.2	13.7
COc1ccc(-c2ccc(C(=O)Nc3cccc(C(C)=O)c3)c3occc23)c(C)c1	48.0	.	17.5	.	.	-24.6
COc1ccc(-c2cc(C(=O)N3CCCCCC3)no2)cc1	27.9	25.3	-9.7	59.7*	-15.1	8.3
COc1ccc2c3c(n(C)c2c1)[C@H](CO)N(C(=O)Cc1ccccc1)CC31CCN(C(C)=O)CC1	.	.	.	.	.	3.4
COCC(=O)N1CCC2(CC1)CN(Cc1cccc(Cl)c1)[C@@H](CO)c1[nH]c3cc(OC)ccc3c12	.	.	.	.	.	-13.8
CCCc1cc(-c2[nH]ncc2-c2ccc(C(=O)OCC)o2)c(O)cc1O	58.6*	-9.7	34.2	-24.5	-6.9	6.9
Fc1ccc(CNC(=S)Nc2cccc(C(F)(F)F)c2)cc1	10.4	0.9	20.8	3.2	10.5	0.7
O=[N+]([O-])c1ccc(Nc2ccc(F)cc2)nc1	-6.2	-2.0	-14.3	19.6	7.6	-37.5
CO[C@H]1CN(C)C(=O)c2ccc(NC(=O)C3CC3)cc2OC[C@H](C)N(Cc2cccnc2)C[C@@H]1C	.	.	.	.	.	-3.2
Cc1cc(C(=O)CSc2nc3ccccc3c(=O)[nH]2)c(C)n1CC1CCCO1 (configuration not stated)	60.4*	22.3	42.4	58.8*	-9.7	-27.2
COc1ccc(NC(=O)c2ccc(Cl)c(S(=O)(=O)N3CC(C)OC(C)C3)c2)cn1 (configuration not stated)	26.5	.	14.3	.	23.2	0.8
Nc1c(C(O)(C(F)(F)F)C(F)(F)F)cc(C(O)(C(F)(F)F)C(F)(F)F)c2ccccc12	44.5	-3.6	51.8*	1.6	-12.7	.
O=C(N[C@@H]1CC[C@@H](CCNS(=O)(=O)c2ccc(Cl)cc2)O[C@H]1CO)c1cccnc1	.	.	.	.	.	-2.5
CCN(c1ccccc1)S(=O)(=O)c1cc(NC(=O)Nc2ccccc2C#N)ccc1Cl	9.2	17.4	10.3	59.0*	2.5	14.4
O=C(Nc1ccc(N2CCOCC2)cc1)c1ccc2nc(-c3ccco3)c(-c3ccco3)nc2c1	7.6	-5.5	1.9	-4.8	-6.5	.
Cc1ccc(-c2nc(-c3nccc4ccccc34)oc2-c2ccccc2)cc1	-4.4	27.6	62.5*	54.1*	11.4	?

Screening results deposited in PubChem by several laboratories.
